The source made the active and inactive calls. Rule for the calls: active = hit-call score of the fitted dose curve at least 0.9, where 1 is the maximum; inactive = score below 0.9.

Assay [1] addresses Bile acid receptor (Homo sapiens) (UniProt Q96RI1). Nature of the assay: ATG_IR1_CIS: Attagene CIS-FACTORIAL HepG2 Assay for human Nuclear Receptor Subfamily 1 Group H Member 4 (NR1H4), IR1 submotif (AID 2282946). The following applies: IR1 reporter transcription, actives raise or lower the signal. Summed up:
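HepG2 cells transiently transfected with multiplexed cis-element reporter units read endogenous transcription factor activity. After 24 h compound exposure, reporter mRNA was quantified by RT-PCR, fluorescent labelling, HpaI digestion and capillary electrophoresis; bidirectional fitting versus DMSO baseline.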

Assay [2] is described as follows: ATG_GRE_CIS: Attagene CIS-FACTORIAL HepG2 Assay for human Glucocorticoid Response Elements (GRE) (AID 2282947). The following applies: HepG2 GRE cis-reporter, Attagene multiplex mRNA; actives raise or lower the signal. Summed up:
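Multiplexed cis-reporter mRNA induction, HepG2, 24 h post-dose. RT-PCR, FAM-labelled, HpaI-digested amplicons by CE. Bidirectional fit vs DMSO.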

Assay [3] is described as follows: ATG_ISRE_CIS: Attagene CIS-FACTORIAL HepG2 Assay for human Interferon Regulatory Factor 1 (IRF1) binding to an Interferon-Stimulated Response Element (ISRE) (AID 2282948). The following applies: HepG2 ISRE cis-reporter (Attagene), mRNA transcription readout; actives raise or lower the signal. In a few lines:
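Multiplexed mRNA reporter readout in human liver HepG2 cells: cis-element-driven reporters transfected, compound added for 24 h, transcripts amplified, fluorescently labelled and sized by capillary electrophoresis; curve fitting bidirectional against DMSO.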

A short description of assay [4]: ATG_M_32_CIS: Attagene CIS-FACTORIAL HepG2 Assay for M32 Transcription Factor (Internal Marker) (AID 2282949).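 Note: background control marker of the multiplexed CIS panel rather than a real target.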 The following applies: HepG2 Attagene cis-factorial M32 reporter, mRNA; actives raise or lower the signal. Summed up:
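Transient MRTU transfection of HepG2; 24 h compound treatment; TriZol RNA, oligo(dT) RT, reporter PCR, 6-FAM primer extension, HpaI cut, CE. Gain/loss of signal vs DMSO.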

Assay [5] can be described thus: ATG_M_06_CIS: Attagene CIS-FACTORIAL HepG2 Assay for M06 Transcription Factor (Internal Marker) (AID 2282950). The following applies: HepG2 Attagene CIS-FACTORIAL M06 internal marker reporter; actives raise or lower the signal. In a few lines: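 Terse: HepG2, transient MRTU transfection (FuGene 6), 24 h dosing; total RNA, oligo(dT) RT, PCR, FAM label, HpaI cut, capillary electrophoresis; bidirectional fit vs DMSO baseline; background-control endpoint.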

Assay [6] addresses Hypoxia-inducible factor 1-alpha (Homo sapiens) (UniProt Q16665). Briefly: ATG_HIF1a_CIS: Attagene CIS-FACTORIAL HepG2 Assay for human Hypoxia Inducible Factor 1 (HIF1A) (AID 2282951). The following applies: HepG2 Attagene cis-factorial HIF1a reporter transcription; actives raise or lower the signal. Summed up:
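Dosed 24 h, transfected HepG2 cells yielded total RNA whose reporter transcripts were RT-PCR-amplified and sized by capillary electrophoresis using fluorescent labelling; DMSO defined baseline, with gain and loss of signal both fitted.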

Assay [7] has as its target Hepatocyte nuclear factor 6 (Homo sapiens) (UniProt Q9UBC0). Briefly: ATG_HNF6_CIS: Attagene CIS-FACTORIAL HepG2 Assay for human Hepatocyte Nuclear Factor 6 (HNF6) (AID 2282952). The following applies: HepG2 Attagene cis-factorial HNF6 reporter transcription; actives raise or lower the signal. In a few lines:
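Endogenous factor activity read in transiently transfected HepG2 via promoter-regulated reporter transcripts. RNA harvested 24 h post-dosing, reverse-transcribed, PCR-amplified, FAM-labelled, HpaI-digested and resolved by capillary electrophoresis; fitted in both directions against DMSO.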

The target in assay [8] is Heat shock factor protein 1 (Homo sapiens) (UniProt Q00613). Nature of the assay: ATG_HSE_CIS: Attagene CIS-FACTORIAL HepG2 Assay for human Heat Shock Transcription Factor 1 (HSE) (AID 2282953). The following applies: HepG2 HSE cis-reporter, Attagene RNA transcription; actives raise or lower the signal. In a few lines:
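Read-out: fluorescence of reporter-specific RT-PCR fragments separated by capillary electrophoresis. HepG2 carrying transfected cis-element reporter units; 24 h dosing; activity fitted in both directions relative to DMSO baseline.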

Assay [9] can be described thus: ATG_MRE_CIS: Attagene CIS-FACTORIAL HepG2 Assay for human Metal Responsive Element (MRE) (AID 2282954). The following applies: HepG2 MRE cis-reporter transcription, Attagene multiplex; actives raise or lower the signal. In a few lines: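 Multiplexed cis-reporter assay in human HepG2 liver cells, 24 h incubation with test chemical. Reporter transcripts measured by RT-PCR and capillary electrophoresis; values from bidirectional curve fitting versus DMSO.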

Assay [10] in a line: ATG_PXRE_CIS: Attagene CIS-FACTORIAL HepG2 Assay for human Pregnane X Receptor Element (PXRE) (AID 2282957). The following applies: HepG2 Attagene CIS-FACTORIAL PXRE reporter, mRNA; actives raise or lower the signal. In a few lines:
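Reporter transcripts under endogenous PXR-responsive cis-regulation quantified from total RNA of transfected HepG2 cells 24 h post-dosing, via RT-PCR with fluorescent primer extension and capillary electrophoresis. Gain or loss of signal fitted against DMSO baseline.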

The nature of assay [11]: ATG_PPRE_CIS: Attagene CIS-FACTORIAL HepG2 Assay for human Peroxisome Proliferator-activated Response Element (PPRE) (AID 2282958). The following applies: HepG2 PPRE cis-element reporter, Attagene transcription factor profiling; actives raise or lower the signal. In a few lines:
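Measured endpoint: PPRE-controlled reporter mRNA, detected by RT-PCR and capillary electrophoresis fluorescence, from transiently transfected HepG2 cells 24 h after dosing. Curves fitted in both directions using DMSO baseline.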

Assay [12] in a line: ATG_RORE_CIS: Attagene CIS-FACTORIAL HepG2 Assay for human RAR-related Orphan Receptor Element (RORE) (AID 2282959). The following applies: HepG2 Attagene cis-factorial RORE reporter, mRNA; actives raise or lower the signal. In a few lines: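 Transiently transfected HepG2 reporter cells were treated 24 h. Reporter transcripts were detected by RT-PCR and capillary electrophoresis, with bidirectional fitting against DMSO.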

Assay [13] in a line: ATG_Sox_CIS: Attagene CIS-FACTORIAL HepG2 Assay for human SRY-box transcription factor (SOX) (AID 2282960). The following applies: HepG2 Attagene cis-factorial SOX reporter, mRNA; actives raise or lower the signal. In a few lines: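 Gain- or loss-of-signal endpoint, fitted bidirectionally with DMSO as negative control. Based on reporter mRNA from transfected HepG2 cells harvested 24 h post-treatment and quantified via RT-PCR and capillary electrophoresis.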

Assay [14] concerns the target Transcription factor Sp1 (Homo sapiens) (UniProt P08047). Briefly: ATG_Sp1_CIS: Attagene CIS-FACTORIAL HepG2 Assay for human Specificity Protein 1 (Sp1) (AID 2282961). The following applies: HepG2 Sp1 cis-reporter transcription, actives raise or lower the signal. In a few lines:
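Endpoint reflects endogenous Sp1 transcriptional activity, not an exogenous fusion protein: HepG2 cells with transfected cis-regulated reporters, 24 h dosing, RT-PCR/capillary electrophoresis mRNA read-out, DMSO-normalised bidirectional fit.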

Assay [15] can be described thus: ATG_SREBP_CIS: Attagene CIS-FACTORIAL HepG2 Assay for human Sterol Regulatory Element Binding (SREBP) (AID 2282962). The following applies: HepG2 Attagene cis-factorial SREBP reporter, mRNA; actives raise or lower the signal. In a few lines:
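Endogenous factor activity is measured in HepG2 through multiplexed reporter units under cis-element control. Following a 24 h incubation, reporter transcripts are reverse-transcribed, PCR-amplified and sized by capillary electrophoresis; activity is fitted in both directions relative to DMSO.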

Assay [16] deals with Signal transducer and activator of transcription 3 (Homo sapiens) (UniProt P40763). Briefly: ATG_STAT3_CIS: Attagene CIS-FACTORIAL HepG2 Assay for human Signal Transducer and Activator of Transcription 3 (STAT3) (AID 2282963). The following applies: HepG2, Attagene cis-factorial STAT3 reporter transcription; actives raise or lower the signal. Summed up: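 Cis-factorial format: endogenous transcription factors in HepG2 drive transfected reporter units. After 24 h treatment, reporter RNA was reverse-transcribed, amplified, FAM-labelled and HpaI-digested before CE analysis; activity scored in both directions against DMSO.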

Assay [17] in a line: ATG_TA_CIS: Attagene CIS-FACTORIAL HepG2 Assay for human TA Basal Promoter (AID 2282964). The following applies: HepG2 Attagene CIS-factorial TA basal promoter reporter; actives raise or lower the signal. Summed up:
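Transfected HepG2, 24 h compound exposure; RNA → RT-PCR → FAM primer extension → HpaI cut → CE fluorescence. Gain/loss-of-signal fitted against DMSO negative control. Background-control readout.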

Assay [18] can be described thus: ATG_TCF_b_cat_CIS: Attagene CIS-FACTORIAL HepG2 Assay for human T-Cell-Factor with beta-catenin (TCF/b-cat) (AID 2282965). The following applies: HepG2 TCF/beta-catenin cis-reporter transcription, actives raise or lower the signal. Summed up:
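Endogenous transcription factor activity is captured through cis-promoter reporter constructs transiently introduced into human HepG2 liver cells. Induced reporter mRNA is measured after 24 h and fitted bidirectionally relative to DMSO.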

The target of assay [19] is Paired box protein Pax-6 (Homo sapiens) (UniProt P26367). Briefly: ATG_Pax6_CIS: Attagene CIS-FACTORIAL HepG2 Assay for human Paired Box 6 (PAX6) (AID 2282956). The following applies: HepG2 CIS-FACTORIAL PAX6 reporter transcription, RNA readout; actives raise or lower the signal. Summed up:
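Fluorescent RT-PCR products separated by capillary electrophoresis report PAX6-linked promoter mRNA in HepG2 cells 24 h post-dose. Curves fitted bidirectionally, DMSO as negative control.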

The nature of assay [20]: ATG_PBREM_CIS: Attagene CIS-FACTORIAL HepG2 Assay for human Phenobarbital-responsive Enhancer Module (PBREM) (AID 2282955). The following applies: HepG2 PBREM cis-reporter, Attagene multiplexed transcription; actives raise or lower the signal. In a few lines:
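Transfected liver-derived HepG2 cells exposed 24 h; PBREM reporter transcript quantified via RT-PCR and capillary electrophoresis, with activity in either direction referenced to DMSO.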

Hepatocyte nuclear factor 6 (Homo sapiens), sequence (Q9UBC0 whole entry, looked up): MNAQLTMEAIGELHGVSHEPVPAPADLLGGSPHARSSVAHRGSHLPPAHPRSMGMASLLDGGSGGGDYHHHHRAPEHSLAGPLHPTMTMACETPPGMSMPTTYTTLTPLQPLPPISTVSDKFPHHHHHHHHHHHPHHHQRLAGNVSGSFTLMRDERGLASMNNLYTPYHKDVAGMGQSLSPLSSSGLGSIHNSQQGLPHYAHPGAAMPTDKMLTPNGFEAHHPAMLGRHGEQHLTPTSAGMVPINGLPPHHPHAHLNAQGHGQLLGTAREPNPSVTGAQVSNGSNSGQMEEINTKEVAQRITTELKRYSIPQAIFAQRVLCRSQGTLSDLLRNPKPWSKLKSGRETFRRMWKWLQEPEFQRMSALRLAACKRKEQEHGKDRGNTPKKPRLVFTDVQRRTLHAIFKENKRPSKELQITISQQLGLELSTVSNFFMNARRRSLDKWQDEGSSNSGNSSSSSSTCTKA
Hypoxia-inducible factor 1-alpha (Homo sapiens), sequence (Q16665 whole entry, looked up): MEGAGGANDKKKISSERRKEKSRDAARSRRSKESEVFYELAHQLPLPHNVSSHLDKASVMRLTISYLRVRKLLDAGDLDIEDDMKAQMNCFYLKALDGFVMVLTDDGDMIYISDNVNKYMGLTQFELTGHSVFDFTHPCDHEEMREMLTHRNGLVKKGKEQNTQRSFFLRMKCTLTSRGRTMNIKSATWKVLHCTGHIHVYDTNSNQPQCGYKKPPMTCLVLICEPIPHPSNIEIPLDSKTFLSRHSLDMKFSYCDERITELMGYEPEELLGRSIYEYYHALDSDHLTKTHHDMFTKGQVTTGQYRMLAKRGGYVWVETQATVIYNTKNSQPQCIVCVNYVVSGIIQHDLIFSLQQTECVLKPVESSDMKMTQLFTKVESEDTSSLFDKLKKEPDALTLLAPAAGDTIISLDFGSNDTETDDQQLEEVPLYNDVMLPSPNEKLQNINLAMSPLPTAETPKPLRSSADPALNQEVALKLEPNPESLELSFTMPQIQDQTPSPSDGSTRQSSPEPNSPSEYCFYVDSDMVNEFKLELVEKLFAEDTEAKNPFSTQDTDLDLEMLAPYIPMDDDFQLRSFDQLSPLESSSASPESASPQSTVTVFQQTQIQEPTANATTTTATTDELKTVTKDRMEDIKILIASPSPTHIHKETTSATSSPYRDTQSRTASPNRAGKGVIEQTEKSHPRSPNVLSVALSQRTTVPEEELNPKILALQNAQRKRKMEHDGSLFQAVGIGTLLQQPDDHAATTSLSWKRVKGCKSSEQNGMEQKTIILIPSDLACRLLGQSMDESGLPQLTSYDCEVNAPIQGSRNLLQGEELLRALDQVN
Heat shock factor protein 1 (Homo sapiens), sequence (Q00613 whole entry, looked up, the tested form may be a part): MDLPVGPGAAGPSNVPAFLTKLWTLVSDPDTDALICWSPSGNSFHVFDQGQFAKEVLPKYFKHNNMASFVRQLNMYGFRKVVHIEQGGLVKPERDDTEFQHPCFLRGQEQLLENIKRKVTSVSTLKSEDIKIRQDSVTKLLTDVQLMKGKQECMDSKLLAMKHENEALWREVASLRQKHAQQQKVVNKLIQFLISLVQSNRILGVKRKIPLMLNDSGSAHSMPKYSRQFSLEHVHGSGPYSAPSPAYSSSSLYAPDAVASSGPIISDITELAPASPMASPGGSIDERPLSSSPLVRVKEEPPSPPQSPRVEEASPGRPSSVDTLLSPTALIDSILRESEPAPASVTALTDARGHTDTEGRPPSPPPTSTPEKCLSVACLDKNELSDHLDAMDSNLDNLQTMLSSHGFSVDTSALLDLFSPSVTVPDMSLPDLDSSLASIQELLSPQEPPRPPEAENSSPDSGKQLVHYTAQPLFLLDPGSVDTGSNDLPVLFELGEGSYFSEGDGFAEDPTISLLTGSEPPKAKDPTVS
Transcription factor Sp1 (Homo sapiens), sequence (P08047 whole entry, looked up, the tested form may be a part): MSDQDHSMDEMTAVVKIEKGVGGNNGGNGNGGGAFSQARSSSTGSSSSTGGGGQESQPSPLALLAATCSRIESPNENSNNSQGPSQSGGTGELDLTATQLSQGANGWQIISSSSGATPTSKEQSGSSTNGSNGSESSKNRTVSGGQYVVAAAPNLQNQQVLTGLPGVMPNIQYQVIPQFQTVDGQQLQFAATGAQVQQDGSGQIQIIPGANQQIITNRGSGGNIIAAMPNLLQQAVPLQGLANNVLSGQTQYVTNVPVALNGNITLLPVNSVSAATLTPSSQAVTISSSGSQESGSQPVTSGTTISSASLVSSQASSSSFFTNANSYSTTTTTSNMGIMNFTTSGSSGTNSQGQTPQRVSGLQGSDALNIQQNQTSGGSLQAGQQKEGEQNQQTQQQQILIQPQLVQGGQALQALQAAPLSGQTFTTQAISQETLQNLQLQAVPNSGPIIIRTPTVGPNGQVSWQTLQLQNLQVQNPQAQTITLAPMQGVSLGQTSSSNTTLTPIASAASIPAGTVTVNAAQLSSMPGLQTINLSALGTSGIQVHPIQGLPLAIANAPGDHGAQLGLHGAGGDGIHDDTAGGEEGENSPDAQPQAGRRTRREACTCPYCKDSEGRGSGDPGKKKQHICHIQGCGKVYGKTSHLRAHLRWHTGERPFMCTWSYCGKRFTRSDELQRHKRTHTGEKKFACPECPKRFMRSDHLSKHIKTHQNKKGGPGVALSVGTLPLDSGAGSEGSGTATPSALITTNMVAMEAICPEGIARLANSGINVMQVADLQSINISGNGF
Bile acid receptor (Homo sapiens), sequence (Q96RI1 whole entry, looked up): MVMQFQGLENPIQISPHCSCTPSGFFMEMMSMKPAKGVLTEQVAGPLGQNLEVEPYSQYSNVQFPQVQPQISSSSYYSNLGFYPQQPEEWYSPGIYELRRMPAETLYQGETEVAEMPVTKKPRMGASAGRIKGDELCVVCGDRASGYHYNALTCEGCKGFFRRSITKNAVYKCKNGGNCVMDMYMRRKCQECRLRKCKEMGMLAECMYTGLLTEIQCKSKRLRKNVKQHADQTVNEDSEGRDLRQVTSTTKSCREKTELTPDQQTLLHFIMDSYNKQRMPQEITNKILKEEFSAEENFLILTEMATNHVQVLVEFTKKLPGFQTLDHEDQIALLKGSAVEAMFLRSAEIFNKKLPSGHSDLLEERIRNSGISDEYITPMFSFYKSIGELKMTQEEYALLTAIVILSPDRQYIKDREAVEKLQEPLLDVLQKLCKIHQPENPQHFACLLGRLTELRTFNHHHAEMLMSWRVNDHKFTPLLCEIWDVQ
Signal transducer and activator of transcription 3 (Homo sapiens), sequence (P40763 whole entry, looked up): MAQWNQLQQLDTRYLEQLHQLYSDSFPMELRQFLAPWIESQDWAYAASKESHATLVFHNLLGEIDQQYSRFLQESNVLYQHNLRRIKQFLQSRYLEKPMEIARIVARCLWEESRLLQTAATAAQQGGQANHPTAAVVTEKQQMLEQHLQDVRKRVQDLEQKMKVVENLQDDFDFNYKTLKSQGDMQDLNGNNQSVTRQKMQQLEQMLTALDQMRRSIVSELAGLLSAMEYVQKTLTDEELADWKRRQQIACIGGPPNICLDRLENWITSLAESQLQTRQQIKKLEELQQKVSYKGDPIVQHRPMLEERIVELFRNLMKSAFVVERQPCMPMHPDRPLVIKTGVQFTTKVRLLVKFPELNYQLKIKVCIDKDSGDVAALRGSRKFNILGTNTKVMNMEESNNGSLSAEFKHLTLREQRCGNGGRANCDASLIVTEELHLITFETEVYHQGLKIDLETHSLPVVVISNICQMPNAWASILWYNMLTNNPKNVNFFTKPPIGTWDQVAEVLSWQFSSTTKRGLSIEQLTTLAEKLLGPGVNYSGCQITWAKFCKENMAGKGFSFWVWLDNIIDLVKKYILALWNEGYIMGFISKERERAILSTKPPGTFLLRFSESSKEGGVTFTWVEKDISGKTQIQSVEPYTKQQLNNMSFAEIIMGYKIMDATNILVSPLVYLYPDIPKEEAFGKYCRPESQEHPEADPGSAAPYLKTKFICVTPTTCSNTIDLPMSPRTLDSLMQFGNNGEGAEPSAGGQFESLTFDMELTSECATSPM
Paired box protein Pax-6 (Homo sapiens), sequence (P26367 whole entry, looked up): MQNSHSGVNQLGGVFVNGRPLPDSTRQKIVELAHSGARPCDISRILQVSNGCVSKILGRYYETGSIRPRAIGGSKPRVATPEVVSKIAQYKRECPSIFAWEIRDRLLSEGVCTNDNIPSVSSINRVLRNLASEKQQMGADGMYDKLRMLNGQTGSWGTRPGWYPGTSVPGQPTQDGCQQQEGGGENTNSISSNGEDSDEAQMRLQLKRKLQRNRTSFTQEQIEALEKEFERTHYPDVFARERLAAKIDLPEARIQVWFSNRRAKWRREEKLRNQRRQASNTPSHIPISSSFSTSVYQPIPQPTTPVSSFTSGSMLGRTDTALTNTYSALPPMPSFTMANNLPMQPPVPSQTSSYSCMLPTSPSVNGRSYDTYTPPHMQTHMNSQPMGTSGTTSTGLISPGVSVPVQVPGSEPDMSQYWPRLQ

As for `ClCCOCCCl`, the outcome in [1], in [2], in assay [3], in [4], in assay [5] and in [6] was inactive. Moreover, the outcome in assay [7], in [8], in assay [9], in [10], in [11] and in assay [12] was inactive. The call in assay [13], in [14], in assay [15], in assay [16], in assay [17] and in assay [18] was inactive.
On to `COP(=S)(OC)SCN1C(=O)c2ccccc2C1=O`, for which the call in assay [1], in assay [2], in assay [3], in [4], in assay [5] and in [6] was inactive. Also, the call in assay [7], in [8], in assay [9], in assay [19], in [11] and in assay [13] was inactive. Further, the compound was classed as inactive in assay [14], in [15], in [16], in assay [17] and in assay [18]. In addition, the AC50 in assay [10] was 26.8 µM (active).
Regarding `O=C1CCCO1`, the result in [1], in assay [2], in assay [3], in assay [4], in assay [5] and in [6] was inactive. Also, the call in assay [7], in [8], in assay [9], in [20], in assay [10] and in assay [11] was inactive. Further, the outcome in assay [12], in assay [13], in [14], in [15], in assay [16] and in assay [17] was inactive. Further, the compound was classed as inactive in assay [18].
With `CC(C)COC(=O)c1ccccc1C(=O)OCC(C)C`, the call in assay [1], in assay [2], in assay [4], in [5], in assay [6] and in assay [7] was inactive. In addition, the compound was called inactive in assay [8], in [13], in assay [14], in assay [15] and in [18]. Besides, the AC50 in assay [3] is 167 µM (active); in assay [9] it was 109 µM (active); in assay [19] it was 100 µM (active); in assay [10], 26.1 µM (active); in assay [12], 44.3 µM (active); in assay [17], 56.4 µM (active).

These data come from PubChem BioAssay (EPA / NIEHS).
